Bioassay records: PubChem BioAssay, Broad Institute
An excerpt weighted towards active compounds, which were near 8.1% of everything screened.
MITF inh: inhibitors of MITF; inhibition, % (concentration not given with the values); hit rate 0.28% among 37,000; TRPM1 promoter luciferase, luminescence, 24 h; in the data active means inhibition above about 85%; inconclusive means no clear call, values can overlap the other calls; inactive means below about 68%;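 further: human melanocyte line stably carrying TRPM1 promoter luciferase reporter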
Shh pathway inh: blocks Sonic Hedgehog signaling | Shh-LIGHT2 Gli-luciferase reporter, 30 h | inhibition, % (concentration not given with the values) | hit rate 2.1% among 22,000;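 active means mean inhibition across valid replicates above about 65%, limit read from the data; inconclusive means mean under the limit, yet half or more replicates past it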;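 further: pathway switched on by Shh-conditioned medium diluted 1 in 25 in low serum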
PD-1 reverse act: activators reversing PD-1 mediated T-cell inhibition. 29,000 tested, under 10 active. activation, % (test concentration not listed). primary human CD4 T cells, PD-L1 beads, CellTiter-Glo 96 h; call rule not given here
NOMO-1 viab: STK33 inhibitor candidate reducing NOMO-1 cell viability; NOMO-1 AML viability, CellTiter-Glo luminescence, 72 h; inhibition, % (no concentration beside the values); hit rate 7.5% among 37,000; in the data active means inhibition above about 80%; inconclusive means no clear call, values can overlap the other calls
Numbers stand for hits; - = inactive; ? = inconclusive; . = no result shown.

SMILES	MITF inh	Shh pathway inh	PD-1 reverse act	NOMO-1 viab
COc1ccc(OC)c(-n2c(=S)[nH]c3cc(C(=O)N4CCC(C(N)=O)CC4)ccc3c2=O)c1	-	-	-	-
CNC[C@@H]1Oc2ccc(NS(=O)(=O)c3ccc(F)cc3)cc2C(=O)N([C@@H](C)CO)C[C@H]1C	-	.	-	-
Cc1ccc(S(=O)(=O)Nc2ccc3c(c2)C(=O)N([C@H](C)CO)C[C@@H](C)[C@@H](CN(C)Cc2ccc(C(=O)Nc4ccccc4N)cc2)O3)cc1	-	.	-	110
C[C@@H]1CN([C@H](C)CO)C(=O)c2cccc(NC(=O)Nc3ccc(C(F)(F)F)cc3)c2O[C@H]1CN(C)CC1CCCCC1	-	-	-	?
C[C@@H]1CN([C@@H](C)CO)C(=O)c2cccc(NS(=O)(=O)c3cccs3)c2O[C@@H]1CN(C)C	-	-	-	-
C[C@@H]1CN([C@H](C)CO)C(=O)Cc2cc(NC(=O)C3CCCCC3)ccc2O[C@@H]1CN(C)CC1CCCCC1	-	76	-	-
C[C@@H]1CN([C@H](C)CO)C(=O)c2cc(NC(=O)Cc3ccccc3)ccc2O[C@H]1CN(C)Cc1ccc(-c2ccccc2)cc1	-	-	-	117
C[C@@H]1O[C@H]2Oc3c(-c4ccc(O)c(O)c4)oc4cc(O)c(c(O)c4c3=O)-c3cc(ccc3O)/C=C\C(=O)OC[C@H]3O[C@@H](O[C@H]([C@H]1O)[C@H]2O)[C@H](O)[C@@H](O)[C@@H]3O	-	-	-	-
Nc1ncnc2c1ncn2C1CCC(CO)O1 (stereo unspecified)	-	-	-	-
COc1ccc(-c2coc3cc(O[C@@H]4O[C@H](CO)[C@@H](O)[C@H](O)[C@H]4O)cc(O)c3c2=O)cc1	-	-	-	-
C[C@H]1CN([C@@H](C)CO)C(=O)Cc2cc(NC(=O)Nc3ccccc3)ccc2O[C@@H]1CN(C)CC1CCCCC1	-	-	-	101
CC1=CC(C)(C)N2C(=O)C(=O)c3cc(OC(=O)CN4C(=O)c5ccccc5C4=O)cc1c32	-	.	-	115
COc1ccc(NC(=O)N(C)C[C@H]2Oc3c(NC(=O)NC4CCCCC4)cccc3C(=O)N([C@H](C)CO)C[C@H]2C)cc1	-	-	-	-
COc1ccc(S(=O)(=O)Nc2ccc3c(c2)CC(=O)N([C@@H](C)CO)C[C@@H](C)[C@@H](CN(C)CC2CC2)O3)cc1	-	.	-	-
Cc1ccc(Cl)cc1N(CC(=O)Nc1ccc(C(F)(F)F)cc1)S(C)(=O)=O	-	.	-	118
Cc1ccc(S(=O)(=O)Nc2ccc3c(c2)CC(=O)N([C@@H](C)CO)C[C@H](C)[C@@H](CN(C)CC2CCCCC2)O3)cc1	-	-	-	?
C[C@H](CO)N1C[C@H](C)[C@@H](CN(C)C(=O)Nc2ccc(F)cc2)Oc2c(NC(=O)Nc3ccc(C(F)(F)F)cc3)cccc2C1=O	-	-	.	-
N#Cc1c(SCC(=O)c2ccc(F)cc2)nsc1SCC(=O)c1ccc(F)cc1	-	81	-	-
O=C(O)CNS(=O)(=O)c1ccc(C(=O)Nc2ccccc2)cc1	-	.	-	-
Cc1ccc(S(=O)(=O)Nc2ccc3c(c2)CC(=O)N([C@@H](C)CO)C[C@@H](C)[C@@H](CN(C)CC2CCCCC2)O3)cc1	-	-	-	97
O=C(CSc1nc2ccccc2[nH]1)Nc1cccc(I)c1	-	.	-	-
C[C@@H]1CN([C@@H](C)CO)C(=O)c2cccc(NC(=O)Nc3ccccc3)c2O[C@H]1CN(C)Cc1ccc(Oc2ccccc2)cc1	-	-	-	113.4
Cc1noc(C)c1S(=O)(=O)Nc1cccc2c1O[C@H](CN(C)Cc1ccc(C(=O)Nc3ccccc3N)cc1)[C@H](C)CN([C@H](C)CO)C2=O	-	.	-	118
Cc1c(-c2ccc(Cl)cc2Cl)nc2ccccc2c1C(=O)NCc1ccccn1	-	.	.	-
CC(C)NC(=O)Nc1ccc2c(c1)C(=O)N([C@H](C)CO)C[C@H](C)[C@H](CN(C)Cc1ccc3c(c1)OCO3)O2	-	.	.	93
SMILES	MITF inh	Shh pathway inh	PD-1 reverse act	NOMO-1 viab
N#CC1=C(N)OC(C2CC2)=C(C#N)C1c1ccccc1Cl (stereo unspecified)	-	-	-	-
C[C@H](CO)N1C[C@H](C)[C@H](CN(C)S(=O)(=O)c2ccc(Cl)cc2)Oc2c(NC(=O)C3CCCCC3)cccc2C1=O	-	103	-	-
CC(C)NC(=O)N(C)C[C@@H]1Oc2ccc(NS(=O)(=O)c3ccc(F)cc3)cc2C(=O)N([C@H](C)CO)C[C@@H]1C	-	.	.	-
CCN(CC)c1cc(-c2cccs2)nc(SCC(=O)c2cccs2)c1C#N	-	-	-	122
COc1ccccc1NC(=O)c1ccc(OCC(=O)Nc2cc(Cl)cc(Cl)c2)cc1	-	.	-	86
CN(C)c1ccc(/C=C2/C(=O)Nc3ccccc32)cc1	-	-	-	-
C[C@H](CO)N1C[C@H](C)[C@H](CN(C)Cc2ccncc2)Oc2ccc(NC(=O)Cc3ccccc3)cc2C1=O	-	.	.	98
C[C@@H]1CN([C@H](C)CO)C(=O)Cc2cc(NC(=O)CCCCCC(=O)Nc3ccccc3N)ccc2O[C@@H]1CN(C)Cc1ccc(Oc2ccccc2)cc1	-	.	-	128
C[C@H](CO)N1C[C@H](C)[C@H](CN(C)S(=O)(=O)c2cn(C)cn2)Oc2ccc(NC(=O)Nc3ccc(C(F)(F)F)cc3)cc2C1=O	-	.	-	-
C[C@@H]1CCCCO[C@H](CN(C)C(=O)Nc2cccc3ccccc23)[C@@H](C)CN([C@H](C)CO)C(=O)c2cc(NS(=O)(=O)c3ccc(F)cc3)ccc2O1	-	-	-	94
COC(=O)c1ccccc1NC(=O)CNC(=O)c1ccccc1	-	.	-	-
C[C@@H]1CN([C@H](C)CO)C(=O)Cc2cc(NC(=O)Nc3ccc(F)cc3)ccc2O[C@@H]1CN(C)Cc1ccc(C(=O)Nc2ccccc2N)cc1	-	.	-	97
C=C1C(=O)O[C@@H]2C=C(C)[C@@H]3CC[C@@](C)(O)[C@@H]3C[C@H]12	-	-	-	-
C[C@H]1CN([C@@H](C)CO)C(=O)c2cccc(NC(=O)Nc3ccc(C(F)(F)F)cc3)c2O[C@@H]1CN(C)Cc1ccc(C(F)(F)F)cc1	-	-	-	113
C[C@H](CO)N1C[C@H](C)[C@H](CN(C)Cc2ccc(Cl)c(Cl)c2)Oc2c(NS(=O)(=O)c3ccc(Cl)cc3)cccc2C1=O	-	90.2	.	109.1
C[C@H]1CN([C@@H](C)CO)C(=O)Cc2cc(NC(=O)c3ccncc3)ccc2O[C@@H]1CN(C)Cc1ccc(C(=O)Nc2ccccc2N)cc1	-	.	-	-
Cc1cc(Cl)ccc1OCC(O)CN1CCC(CN2C(=O)c3cccc4cccc(c34)C2=O)CC1 (stereo unspecified)	-	.	.	119
